# In PubChem BioAssay (NCATS):
# Records with an inconclusive call do not appear. Entries that show only a call come without a potency. Activity calls are given as the source filed them. Calls come from the whole dose curve; as a rule, active = well fitted curve in the direction sought with a large enough effect; inconclusive = small, poorly fitted or top-dose-only effect, or another doubt; inactive = no such curve, though single readings can be large; an effect the other way counts as inactive or inconclusive.
# Tests used:
# [1] = qHTS assay for measurement of the activity of small molecule inhibitors on Zika virus induced Caspase-3 activity in human iPSC derived neural progenitor cells (hNPCs) (AID 1224857); note: nearly all actives have a fitted effect of over 65% in size
# Method in brief: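 Pretreat hNPCs with compound 1 h; infect ZIKV 2 FFU/cell; 6 h 37 C, 5% CO2; Caspase-Glo 3/7, 30 min RT; luminescence; normalize to no-virus and virus-only wells.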
# [2] = qHTS assay for measurement of the activity of small molecule inhibitors on Zika virus induced Caspase-3 activity in human astrocytoma cells (AID 1224859)
# Method in brief: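 Human SNB-19 astrocytoma cells in RPMI 1640 with 10% FBS receive compound one hour ahead of Zika virus at 2 FFU/cell. After 6 h infection, caspase-3/7 activity is detected by Caspase-Glo luminescence.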
# [3] = qHTS assay to identify small molecule inhibitors of chordoma cells - UCH-1 (AID 1259355); note: nearly all actives have a fitted effect of over 55% in size; note: potency is the fitted concentration of half-maximal effect; series mostly up to about 46 µM
# Method in brief: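 Cells (800/well) were seeded and left overnight at 37 C, 5% CO2, then treated with drugs at 15 concentrations plus a combination mix of auranofin, camptothecin, doxorubicin, rubitecan and topotecan. Viability after 48hr was read by CellTiter-Glo luminescence.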
# [4] = qHTS assay to identify small molecule inhibitors of chordoma cells - UCH-2 (AID 1259356); note: series mostly up to about 46 µM
# [5] = NS1 protein of Zika virus - qHTS assay to identify small molecule inhibitors in human HEK 293 cells (AID 1347053); note: series mostly up to about 46 µM; nearly all actives have a fitted effect of over 55% in size
# Method in brief: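 HEK 293 cells, seeded 20 h at 37 C, were pretreated with compound 1 h, then infected with ZIKV MR766 (MOI = 0.5) for 24 h. NS1 was read by TR-FRET with two anti-NS1 antibodies, normalized to uninfected and infected wells.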
# [6] = P-glycoprotein substrates identified in KB-8-5-11 adenocarcinoma cell line, qHTS therapeutic library screen (AID 1346987); note: nearly all actives have a fitted effect of over 65% in size; note: potency is the fitted concentration of half-maximal effect
# Method in brief: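 P-gp-mediated resistance screen: KB-8-5-11 cells treated 72 h with compounds in dose-response. CellTiter-Glo viability.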
Structure (SMILES),outcome [1],outcome [2],Potency [3],Potency [4],Potency [5],Potency [6]
C[C@]12CC[C@H]3[C@@H](CCC4=CC(=O)CC[C@@]43C)[C@@H]1CC[C@@H]2C(=O)CO,inactive,inactive,inactive,inactive,inactive,
C[C@H]1[C@H](NC(=O)/C(=N/OC(C)(C)C(=O)O)c2csc(N)n2)C(=O)N1S(=O)(=O)O (stereo in doubt),inactive,inactive,inactive,inactive,inactive,
Nc1ccc(C(=O)O)cc1,inactive,inactive,inactive,inactive,inactive,
Cc1cccn2c(=O)c(-c3nnn[nH]3)cnc12,inactive,inactive,inactive,inactive,inactive,
CCN(CC)C(=O)N1CCN(C)CC1,inactive,inactive,inactive,inactive,inactive,
CCCC(=O)Nc1ccc(OCC(O)CNC(C)C)c(C(C)=O)c1 (stereo unspecified),inactive,inactive,inactive,inactive,inactive,
CCOC(=O)COc1ccc2c(C)c(CCN(CC)CC)c(=O)oc2c1Cl,inactive,inactive,inactive,,inactive,inactive
COc1cccc(OC)c1C(=O)N[C@@H]1C(=O)N2[C@@H]1SC(C)(C)[C@@H]2C(=O)O,inactive,inactive,inactive,,inactive,
COc1ccc(CCN2CCC(Nc3nc4ccccc4n3Cc3ccc(F)cc3)CC2)cc1,inactive,inactive,31.6 µM (active),,,20.6 µM (active)
C/C=C(/C(=C/C)c1ccc(O)cc1)c1ccc(O)cc1,inactive,inactive,,inactive,,
CC(=O)Oc1ccc2c(c1)CC[C@@H]1[C@@H]2CC[C@]2(C)[C@@H](O)CC[C@@H]12,inactive,inactive,inactive,,inactive,5.17 µM (active)
